Bioassay records from PubChem.
Hits are enriched below; roughly 1.7% of the tested compounds scored in any of these assays.
Peg3 imprint = induces erasure of genomic imprints in mouse ES cells; mouse ES Peg3-LacZ reporter, beta-gal luminescence, 40 h; Potency, µM (top dose mostly 60.7 µM), for inactives: at the top dose activity change, positive = activation, usual class: activators; hit rate 0.02% among 110,000; AID 1948
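Gelatin-coated wells received 300 freshly trypsinized female ES cells with a Peg3LacZ-Neo reporter on the maternal allele, then incubated 40 hours at 37C. BetaGlo was added for 5 minutes at room temperature before a single luminescence read.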
p53ts 32C kill = cytotoxicity in p53ts cells at permissive temperature; H1299-p53A138V at 32C, ATP luminescence viability, 24 h; Potency, µM (highest dose often 46.1 µM), for inactives: at the highest dose activity change, negative = cytotoxicity, most hits filed as cytotoxic; hit rate 0.93% among 130,000;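 also: 0% = DMSO and -100% = full killing by reference compound; nearly all actives have a fitted effect of over 55% in size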
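Cells: H1299 p53ts (A138V), 600/well, pre-incubated 16–30 h at 37C. Cpd up to 46 uM, 24 h, 32C. Readout: ATPlite luminescence, 20 min RT. Normalization: DMSO vs tamoxifen 100 uM. AC50 by Hill equation.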
p53ts 39C kill = cytotoxicity in p53ts cells at nonpermissive temperature | H1299-p53A138V viability at 39C, ATP luminescence, 24 h | Potency, µM (titrated, usually from 46.1 µM), for inactives: at the top dose activity change, negative = cell killing, actives largely listed as cytotoxic | hit rate 1.5% among 130,000 | AID 902; also: % is scaled to controls: 0 for no effect and ±100 for the full control effect; nearly all actives have a fitted effect of over 55% in size
IkB sig inh = IkB pathway inhibition in ABC-DLBCL cells; ABC-DLBCL IkBa-CBG/CBR dual luciferase ratio, 4 h; response scale: scaled: untreated 0%, proteasome inhibitor 100%; hit rate 0.04% among 110,000; Potency, µM (doses to about 57.1 µM), for inactives: top-dose IkBa stabilization activation; AID 445; active = well fitted curve in the direction sought with a large enough effect in the signal ratio, not every such curve was filed as active; inconclusive = small, poorly fitted or top-dose-only effect, or a change in a side signal; the % refers to the signal ratio;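 also: the direction sought is a rising ratio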
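In this assay, an IκBα–CBG68 fusion accumulates when IKK-driven degradation is blocked; native CBR normalizes for cell number. OCI-Ly3 cells were treated 4 h with compound and doxycycline, then green and red light read after Chroma-Glo addition.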
Starred values were filed as active, the others as inactive; ? = inconclusive; . = not tested or not shown; ! = repeats disagree; [ ] = another dose, or the depositor's remark. Unless noted, calls follow the shape of the dose curve; as a rule, active = well fitted curve in the direction sought with a large enough effect; inconclusive = small, poorly fitted or top-dose-only effect, or another doubt; inactive = no such curve, though single readings can be large; an effect the other way counts as inactive or inconclusive. Potency is read from the fitted curve at half-maximal effect.

SMILES | Peg3 imprint | p53ts 32C kill | p53ts 39C kill | IkB sig inh
CN(C)c1ccc(N)cc1 | -16.6% | -2.3%[1.84 µM] | 31.6µM* | ?
NC[C@H](O)c1cc(O)c(O)cc1F | . | -7.4% | 6.5% | 1.0%
Nc1ccccc1O.O.O=C(O)[C@H]1[O][Sb][O][C@H]1C(=O)O | 0.316µM* | 7.4%[9.22 µM] | ? | ?
O=C(Nc1ccc2oc(-c3cccnc3)nc2c1)c1ccc(-c2cccc(Cl)c2)o1 | -6.6%[10.9 µM] | 2.2% | 7.9% | 1.0%
C=C1C/C(=C\C)C(=O)O[C@@H]2CCN3CC=C(COC(=O)[C@]1(C)O)[C@H]23 | . | . | . | 2.1%[11.4 µM]
CN1CCN(c2ccc([N+](=O)[O-])c3[nH]o[n+](=O)c23)CC1 | . | ? | -20.9%[9.22 µM] | ?
C=C(C)CN1CC[C@@]23c4c5ccc(O)c4O[C@H]2c2[nH]c4ccccc4c2C[C@]3(O)[C@@H]1C5 | -10.8% | ? | 31.6µM* | ?
C[C@H]1C(=O)O[C@H]2CCN3CC=C(COC(=O)[C@](C)(O)[C@@]1(C)O)[C@H]23 | . | . | . | 1.1%[11.4 µM]
CC(C)(C)c1ccc(C(=O)Nc2ccc3nc(SCC(=O)N4CCCC4)sc3c2)cc1 | -14.3%[10.9 µM] | 12.6µM* | 3.16µM* | ?
C[C@]12Cc3cn4c(nc3C=C1CC[C@H]1[C@@H]2CC[C@@]2(C)[C@H]1CC[C@@]2(O)C#N)nc1ccccc14 | . | ? | 14.1% | ?
O=S(=O)(NCCO)c1cc[c]([Sb](=[O])([OH])[OH])cc1 | . | 14.2%[9.22 µM] | 17.2%[9.22 µM] | 0.4%[11.4 µM]
Oc1ccc2c3c1O[C@H]1c4[nH]c5ccccc5c4C[C@@]4(O)C(C2)N(CC2CC2)CCC314 (stereo partly drawn) | -8.1% | . | . | .
CC(CCc1ccccc1)NC(C)C(O)c1ccc(O)cc1 (stereo not drawn) | -10.3% | 3.9% | 4.9% | .
C[C@@H](Cc1ccccc1)NCCC(c1ccccc1)c1ccccc1 | 5.7%[16.8 µM] | 0.0%[20.6 µM] | 12.6µM* | -0.8%[25.6 µM]
CCCCCCCC/C=C\CCCCCCCC(N)=O | -13.3% | -9.1% | 31.6µM* | 0.0%
O=C(CSc1oc(-c2ccccc2)nc1S(=O)(=O)c1ccc(Cl)cc1)Nc1ccc(F)cc1 | 4.7%[10.9 µM] | ? | 12.6µM* | ?
COc1cccc(-c2cc(C(=O)Nc3cnn(Cc4ccc(Cl)cc4Cl)c3)no2)c1 | -7.2%[10.9 µM] | ? | 10µM* | 3.9%
CCOc1ccc(NC(=O)CSc2oc(-c3ccccc3)nc2S(=O)(=O)c2ccc(Cl)cc2)cc1 | -34.4%[10.9 µM] | ? | 2µM* | -3.4%
O=C1C(Cl)=C(Cl)C(=O)C(Cl)=C1Cl | -49.9% | 5.01µM* | ? | ?
Nc1ccccc1C(=O)O | 1.4% | -0.9%[1.84 µM] | -5.3% | 3.8%
CCCCOc1ccc(CN2C(=O)C(=O)c3cc(C)ccc32)cc1OC | -34.0%[10.9 µM] | 12.1% | 10µM* | 2.6%
CCn1cnc2c(Nc3cccc(Cl)c3)nc(N[C@@H]3CCCC[C@H]3N)nc21 | . | 10µM* | 12.6µM* | ?
Cc1ccc(Cl)cc1NC(=O)NCc1cccn1Cc1ccc(F)cc1 | -0.9%[10.9 µM] | ? | 10µM* | -1.5%
CC[C@H](CO)NC(=O)[C@@H]1C=C2c3cccc4c3c(cn4C)C[C@@H]2N(C)C1 | . | 23.7% | 14.5% | -3.0%
OC[C@H]1CCCN2CCCC[C@@H]12 | . | . | . | -0.8%[11.4 µM]
SMILES | Peg3 imprint | p53ts 32C kill | p53ts 39C kill | IkB sig inh
C=C[C@@H]1CN2CC[C@@H]1C[C@H]2[C@H](O)c1ccnc2ccccc12 | . | . | . | 0.6%[11.4 µM]
CN(C)c1ccc(N=O)cc1 | ? | 1.2%[1.84 µM] | ? | ?
O=c1cccc2n1C[C@H]1C[C@@H]2CN(CCO)C1 | . | . | . | -0.1%[11.4 µM]
[N-]=[N+]=[N-] | -2.8% | 7.5%[1.84 µM] | 12.4% | -0.8%
NC(N)=Nc1ccc2[nH]c3c(c2c1)C[C@]1(O)[C@@H]2Cc4ccc(O)c5c4[C@]1(CCN2CC1CC1)[C@H]3O5 | . | 12.6µM* | 25.1µM* | -0.3%
Cc1cc2c(C(C)C)c(O)c(O)c(C=O)c2c(O)c1-c1c(C)cc2c(C(C)C)c(O)c(O)c(C=O)c2c1O | -22.4% | 20µM*! | 20µM* | ?
CN(C)C(=S)SSC(=S)N(C)C | -83.8% | -21.3%[1.84 µM] | 89.7% | 6.31µM*
O=C(O)[C@@H](O)[C@@H](O)[C@@H]1[O][Sb][O][C@@H]1CO | . | 6.1%[9.22 µM] | 6.5%[9.22 µM] | 14.8%[11.4 µM]
